The supplement of paper PMC8975748
Counter-ions that a name gives are not always drawn. ± gives the standard deviation of the averaged measurements.

How the values were obtained:
[1] = system: Saccharomyces cerevisiae BY4741 SeMeCo community; assay: z-score of subpopulation abundance vs DMSO median, subpopulation auxotrophic for M; higher = larger share of this subpopulation than in DMSO controls; conditions: 10 µM; 24 h; SM minimal medium; subpopulation (auxotrophy): M
In short: (§1)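 Subpopulation abundance was reported as a z-score against the median of vehicle wells. The Saccharomyces cerevisiae BY4741 community, carrying four plasmids that each restored one auxotrophy and encoded a distinct fluorescent protein, was grown 24 h in minimal SM medium in 384-well plates holding library drugs at 10 µM final. Cells were paraformaldehyde-fixed and imaged by automated confocal microscopy, with single-auxotroph fluorescent strains used for thresholds and autofluorescence correction.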

[2] = system: Saccharomyces cerevisiae BY4741 SeMeCo community; assay: z-score of subpopulation abundance vs DMSO median, subpopulation auxotrophic for L; higher = larger share of this subpopulation than in DMSO controls; conditions: 10 µM; 24 h; SM minimal medium; subpopulation (auxotrophy): L
In short: as §1

[3] = system: Saccharomyces cerevisiae BY4741 SeMeCo community; assay: z-score of subpopulation abundance vs DMSO median, subpopulation auxotrophic for U; higher = larger share of this subpopulation than in DMSO controls; conditions: 10 µM; 24 h; SM minimal medium; subpopulation (auxotrophy): U
In short: as §1

[4] = system: Saccharomyces cerevisiae BY4741 SeMeCo community; assay: z-score of subpopulation abundance vs DMSO median, subpopulation auxotrophic for LU; higher = larger share of this subpopulation than in DMSO controls; conditions: 10 µM; 24 h; SM minimal medium; subpopulation (auxotrophy): LU
In short: as §1

[5] = system: Saccharomyces cerevisiae BY4741 SeMeCo community; assay: z-score of subpopulation abundance vs DMSO median, subpopulation auxotrophic for LM; higher = larger share of this subpopulation than in DMSO controls; conditions: 10 µM; 24 h; SM minimal medium; subpopulation (auxotrophy): LM
In short: as §1

[6] = system: Saccharomyces cerevisiae BY4741 SeMeCo community; assay: z-score of subpopulation abundance vs DMSO median, subpopulation auxotrophic for HM; higher = larger share of this subpopulation than in DMSO controls; conditions: 10 µM; 24 h; SM minimal medium; subpopulation (auxotrophy): HM
In short: as §1

[7] = system: Saccharomyces cerevisiae BY4741 SeMeCo community; assay: z-score of subpopulation abundance vs DMSO median, subpopulation auxotrophic for HU; higher = larger share of this subpopulation than in DMSO controls; conditions: 10 µM; 24 h; SM minimal medium; subpopulation (auxotrophy): HU
In short: as §1

[8] = system: Saccharomyces cerevisiae BY4741 SeMeCo community; assay: z-score of subpopulation abundance vs DMSO median, subpopulation auxotrophic for UM; higher = larger share of this subpopulation than in DMSO controls; conditions: 10 µM; 24 h; SM minimal medium; subpopulation (auxotrophy): UM
In short: as §1

[9] = system: Saccharomyces cerevisiae BY4741 SeMeCo community; assay: z-score of subpopulation abundance vs DMSO median, subpopulation auxotrophic for HL; higher = larger share of this subpopulation than in DMSO controls; conditions: 10 µM; 24 h; SM minimal medium; subpopulation (auxotrophy): HL
In short: as §1

[10] = system: Saccharomyces cerevisiae BY4741 SeMeCo community; assay: z-score of subpopulation abundance vs DMSO median, subpopulation auxotrophic for HLU; higher = larger share of this subpopulation than in DMSO controls; conditions: 10 µM; 24 h; SM minimal medium; subpopulation (auxotrophy): HLU
In short: as §1

[11] = system: Saccharomyces cerevisiae BY4741 SeMeCo community; assay: z-score of subpopulation abundance vs DMSO median, subpopulation auxotrophic for HUM; higher = larger share of this subpopulation than in DMSO controls; conditions: 10 µM; 24 h; SM minimal medium; subpopulation (auxotrophy): HUM
In short: as §1

[12] = system: Saccharomyces cerevisiae BY4741 SeMeCo community; assay: z-score of subpopulation abundance vs DMSO median, subpopulation auxotrophic for LUM; higher = larger share of this subpopulation than in DMSO controls; conditions: 10 µM; 24 h; SM minimal medium; subpopulation (auxotrophy): LUM
In short: as §1

[13] = system: Saccharomyces cerevisiae BY4741 SeMeCo community; assay: z-score of subpopulation abundance vs DMSO median, subpopulation auxotrophic for HLUM; higher = larger share of this subpopulation than in DMSO controls; conditions: 10 µM; 24 h; SM minimal medium; subpopulation (auxotrophy): HLUM
In short: as §1

[14] = system: Saccharomyces cerevisiae BY4741 SeMeCo community; assay: mean cell size (pixel area) (pixels); higher = larger cells; conditions: 10 µM; 24 h; SM minimal medium
In short: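 Harmony analysis of automated confocal images of paraformaldehyde-fixed yeast gave the mean cell pixel area per well. The yeast was a Saccharomyces cerevisiae BY4741 community carrying four plasmids, each with a fluorescent marker and each complementing one auxotrophy, incubated for 24 h in SM medium containing drug at a final 10 µM in 384-well plates. Results are averaged over 3 replicates. Same SeMeCo high-content imaging drug screen: Selleck FDA-approved drugs at 10 µM, 24 h in SM medium, 384-well plates, 3 replicates.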

[15] = system: Saccharomyces cerevisiae BY4741 SeMeCo community; assay: z-score of prototroph abundance vs DMSO median; higher = larger share of this subpopulation than in DMSO controls; conditions: 10 µM; 24 h; SM minimal medium; subpopulation (auxotrophy): Prototroph
In short: as §1

[16] = system: Saccharomyces cerevisiae BY4741 SeMeCo community; assay: z-score of subpopulation abundance vs DMSO median, subpopulation auxotrophic for H; higher = larger share of this subpopulation than in DMSO controls; conditions: 10 µM; 24 h; SM minimal medium; subpopulation (auxotrophy): H
In short: as §1

[17] = system: Saccharomyces cerevisiae BY4741 SeMeCo community; assay: z-score of subpopulation abundance vs DMSO median, subpopulation auxotrophic for HLM; higher = larger share of this subpopulation than in DMSO controls; conditions: 10 µM; 24 h; SM minimal medium; subpopulation (auxotrophy): HLM
In short: as §1

Compound	z-score of subpopulation abundance [1]	z-score of subpopulation abundance [2]	z-score of subpopulation abundance [3]	z-score of subpopulation abundance [4]	z-score of subpopulation abundance [5]	z-score of subpopulation abundance [6]	z-score of subpopulation abundance [7]	z-score of subpopulation abundance [8]	z-score of subpopulation abundance [9]	z-score of subpopulation abundance [10]	z-score of subpopulation abundance [11]	z-score of subpopulation abundance [12]	z-score of subpopulation abundance [13]	mean cell size [14]	z-score of prototroph abundance [15]	z-score of subpopulation abundance [16]	z-score of subpopulation abundance [17]
CCCCOc1cc(C(=O)OCCN(CC)CC)ccc1N [Oxybuprocaine HCl]	0.72	0.22	-0.29	-0.72	0.31	0.19	0.6	-0.55	0.21	-0.16	0.57	0.25	0.34	–	–	–	–
O=C(O[C@H]1CN2CCC1CC2)N1CCc2ccccc2[C@@H]1c1ccccc1 [Solifenacin succinate]	0.77	–	0.4	0.43	0.27	0	0.28	–	0.67	0.46	0.3	0.68	0.94	12.1 ± 0.28	-0.49	-0.91	0.25
Cc1cccc(N(C)C(=S)Oc2ccc3ccccc3c2)c1 [Tolnaftate]	-0.22	-0.24	-0.32	-0.35	–	-0.59	-0.22	-0.08	-0.75	-0.38	-0.16	-0.11	-1.09	12.3 ± 0.27	0.3	-1.13	–
CC1(C)S[C@@H]2[C@H](NC(=O)[C@H](C(=O)O)c3ccsc3)C(=O)N2[C@H]1C(=O)O [Ticarcillin sodium]	1.32	–	-0.93	1.74	2.06	0.42	-0.4	–	2.48	1.46	0.83	1.35	1.75	12.4 ± 0.22	-0.89	–	1.43
CN(C)CCCC1(c2ccc(F)cc2)OCc2cc(C#N)ccc21 (centres undefined) [Citalopram HBr]	-0.6	-0.17	1.58	0.92	–	-0.81	0.64	0.83	-0.06	0.43	0.08	-0.03	1.38	–	-0.34	0.36	–
CC(=O)[C@@]1(O)CC[C@H]2[C@@H]3C[C@H](C)C4=CC(=O)CC[C@]4(C)[C@H]3CC[C@@]21C [Medroxyprogesterone]	0.07	0.51	0.2	0.44	0.45	-0.02	–	-0.35	0.3	1.06	–	0.93	–	–	-0.12	-0.26	–
CCN(CC)CCNC(=O)c1cc(Cl)c(N)cc1OC [Metoclopramide]	0.35	-0.22	–	0.6	0.08	0.05	–	1.28	-0.39	1.27	–	1.17	1.06	12 ± 0.25	-1.14	-0.88	–
COc1cccc(CCc2ccccc2OCC(CN(C)C)OC(=O)CCC(=O)O)c1 (centres undefined) [Sarpogrelate hydrochloride]	-0.54	–	-0.21	-0.09	-0.29	-0.54	-0.27	0.14	–	-0.99	-0.04	-0.21	-0.48	12.3 ± 0.35	0.79	-0.59	-0.89
COc1c(N2C[C@@H]3CCCN[C@@H]3C2)c(F)cc2c(=O)c(C(=O)O)cn(C3CC3)c12 [Moxifloxacin HCl]	0.89	2.07	-0.98	-0.22	–	–	-0.55	–	1.26	-0.07	0.22	0.77	1.08	12.3 ± 0.15	-0.74	0.53	–
CC(C(=O)O)c1ccc2c(c1)CC(=O)c1ccccc1S2 (centres undefined) [Zaltoprofen]	1.11	–	0.2	-0.2	-0.57	0.46	-0.7	-1.01	-0.14	-0.03	-0.7	-0.71	-0.59	12.82 ± 0.12	0.63	0.04	0.64
Nc1ccc(S(=O)(=O)Nc2nccs2)cc1 [Sulfathiazole]	-0.25	–	0.9	0.15	-0.24	-0.53	-0.39	1.04	-0.09	0.27	0.33	0.11	-0.19	12.4 ± 0.21	0.17	–	-0.42
CCOC(=O)C1=C[C@]2(CC)CCCN3CCc4c(n1c1ccccc41)[C@@H]32 [Vinpocetine]	2.07	0.01	–	0.81	–	0.55	-0.02	1.1	0.11	-0.1	0.65	–	0.54	12.3 ± 0.23	-0.9	-0.46	–
CCCSc1ccc2[nH]c(NC(=O)OC)nc2c1 [Albendazole]	0.54	-0.04	0.62	0.31	0.33	0.37	–	–	-0.39	0.38	-0.14	-0.08	–	–	-0.36	–	–
CN[C@H](CC(C)C)C(=O)N[C@H]1C(=O)N[C@@H](CC(N)=O)C(=O)N[C@H]2C(=O)N[C@H]3C(=O)N[C@H](C(=O)N[C@H](C(=O)O)c4cc(O)cc(O)c4-c4cc3ccc4O)[C@H](O)c3ccc(c(Cl)c3)Oc3cc2cc(c3O[C@@H]2O[C@H](CO)[C@@H](O)[C@H](O)[C@H]2O[C@H]2C[C@](C)(N)[C@H](O)[C@H](C)O2)Oc2ccc(cc2Cl)[C@H]1O [Vancomycin HCl]	0.48	–	–	0.18	0.26	0.33	0.05	0.58	-0.36	-0.51	0.51	-0.38	-0.53	12.1 ± 0.11	0	–	0.73
O=C(Nc1ccc(Oc2ccc(Cl)cc2)c(Cl)c1)c1cc(I)cc(I)c1O [Rafoxanide]	-0.29	–	-1.44	-0.7	0.2	0.8	-0.5	-0.89	1.29	-0.3	0.54	-0.08	0.01	12.2 ± 0.19	0.24	1.91	0.01
